A selection: hits, their analogues and other compounds. The true share with any hit is near 6.2%.
LASV entry inh – blocks Lassa virus binding to or entry into cells. AID 540256. Lassa virus pseudotype entry inhibition, cell reporter. Potency, µM (highest dose often 37.9 µM), without a hit: at the highest dose activity change, negative = inhibition, usual class: inhibitors. actives 1.2% (n = 300,000); calls by dose curve; tested in HEK293 cells; note: potency is the fitted concentration of half-maximal effect; nearly all actives have a fitted effect of over 50% in size
FMDV antiviral – antivirals against foot and mouth disease virus; FMDV antiviral cell-based qHTS; Potency, µM (series often up to 57.9 µM), for the others: at the top dose activity change, negative = inhibition, most hits filed as inhibitors; actives 1.2% (n = 410,000); AID 1159524; calls by dose curve; tested in HEK293T cells; note: read-out not given here; potency is the fitted concentration of half-maximal effect; nearly all actives have a fitted effect of over 45% in size
HCMV inh – human cytomegalovirus inhibition | activity change, negative = inhibition, % at 57.5 µM | actives 4.5% (n = 410,000) | HFF cells, HCMV-luciferase reporter, 72 h; stronger effect = lower value | AID 1259415; in the data active = activity change below about -60%; inconclusive = no clear call, values can overlap the other calls; inactive = above about -39%
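Luciferase read-out from HCMV-luciferase-infected HFFs (MOI 1 PFU/cell) 72 h post infection at 37C; compounds added after 16 h cell attachment; activity normalized between buffer-only basal and Salinomycin (10uM) inhibitor controls.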
Marburg entry inh – inhibitors of Marburg virus binding or cell entry; Marburg virus pseudotyped entry inhibition, cell reporter; Potency, µM (top dose mostly 37.8 µM), inactives show at the highest dose activity change, negative = inhibition, most hits filed as inhibitors; actives 1.8% (n = 300,000); AID 540276; calls by dose curve; tested in HEK293 cells; note: potency is the fitted concentration of half-maximal effect
An asterisk follows results filed as active; u = inconclusive; x = not tested or not shown; ! = repeats disagree; [ ] = another dose, or the depositor's remark. % is set by controls: 0 for no effect and ±100 for the full control effect.

SMILES | LASV entry inh | FMDV antiviral | HCMV inh | Marburg entry inh
CCN1C(=O)/C(=C/c2nc3ccccc3c(=O)n2-c2ccccc2)c2ccccc21 | u | 25µM* | -102* | -25%
Cc1ccc(NC(=O)CN(C)C(=O)c2cccnc2Nc2cccc(C(F)(F)F)c2)cc1 | x | -26% | -60* | x
Clc1ccc(CSc2nnc(NC3=NCCCCC3)s2)cc1 | -12% | -26% | -67* | -28%
CCOC(=O)c1c(SCCN2CCCC2)n(-c2ccccc2)c(=S)n(-c2ccccc2)c1=O | u | 20µM* | 62 | u
Fc1ccc(N/N=C/c2ccncc2)c(F)c1 | 1% | 25% | 113 | 33%
CSCc1nc2scc(-c3ccccc3)c2c(=O)[nH]1 | 6%[46.1 µM] | 11% | -24 | -12%[46.1 µM]
CCN(CC)CCn1c(NS(=O)(=O)c2ccc(C)cc2)nc2ccccc21 | 0% | 10% | 19 | 16%
CCOc1ccc(-n2nc3ccc(NC(=O)c4ccc5c(c4)OCCO5)cc3n2)cc1 | u | x | -71* | u
O=C(Cn1ncn2c(cc3cc(F)ccc32)c1=O)NC1CCCCC1 | x | -9% | -3 | -15%[46.1 µM]
C=CCn1c(C2CCCCC2)n[nH]c1=S | -2% | u | -97* | 4%
c1ccc2c(CSc3ncnc4nc[nH]c34)cccc2c1 | u | u | -69* | -12%[46.1 µM]
O=C(NC1CCCCC1)C(c1ccccn1)N(C(=O)c1csnn1)c1ccccc1 (stereo unspecified) | 20%[46.1 µM] | 1% | -6 | 4%[46.1 µM]
CCc1ccc2c(c1)C(=O)c1ccccc1C2=O | 18% | 9% | 79 | 5%
N=c1c(C(=O)NCc2ccccc2)cc2c(=O)n3ccccc3nc2n1CCCN1CCOCC1 | -3% | -3% | -5 | u
Cc1oc2c(Cl)c(Cl)c(O)c(CN(C)C)c2c1C(=O)c1ccc(Cl)cc1 | x | u | -69* | x
Cc1ccccc1CN1C2=NCCCN2c2ccccc21 | -11% | -12% | -29 | u
CCOC(=O)C1(Cc2cccc(OC)c2)CCN(Cc2ccccc2OC)CC1 | -26% | u | -62* | u
O=C(COc1ccc(Cl)cc1Cl)N/N=C/c1ccc(OC2OC(CO)C(O)C(O)C2O)cc1 (stereo unspecified) | x | 13% | -79* | x
Cc1ccccc1OCCCCn1cnc2ccccc21 | -2% | -23% | -68* | -22%
O=C(Nc1ccc(-c2nc3ccccc3o2)cc1)c1ccc2c(c1)OCO2 | 3% | 7% | -108* | -8%
CC1(Cc2ccc(Cl)cc2)C(=O)Nc2c(Cl)cccc21 (stereo unspecified) | x | 0% | x | x
O=C(CSc1nnc(NC(=O)c2cccc(Br)c2)s1)NCC1CCCO1 (stereo unspecified) | -15% | 28% | -98* | -7%
CCOC(=O)/C(=C\c1ccccc1)C(=O)CCN1CCOCC1 | -4%[46.1 µM] | 18µM* | 24 | 12%
CCOc1ccc(S(=O)(=O)NCCC(=O)NCC2COc3ccccc3O2)cc1 (stereo unspecified) | x | 12% | 5 | x
COc1ccc(C2CC2/C(=N/O)c2ccccn2)cc1 (stereo unspecified) | 4% | 35% | -3 | 7%[46.1 µM]
SMILES | LASV entry inh | FMDV antiviral | HCMV inh | Marburg entry inh
Cc1ccccc1-n1c(=O)n(Cc2ccccc2)c(=O)c2[nH]cnc21 | 13µM* | -16% | 46 | u
CCc1ccc(-n2nc3ccc(NC(=O)c4ccc5c(c4)OCO5)cc3n2)cc1 | -8% | 5% | -17 | -17%
COc1ccc(NS(=O)(=O)c2ccc(C)c(C(=O)NC3CCN(Cc4ccccc4)CC3)c2)cc1 | -22% | u | u | u
O=C(Nc1cccc(S(=O)(=O)Nc2ccc(Cl)cc2)c1)c1ccc(Cl)nc1 | u | -25% | -95* | u
COc1ccc(Cn2c(=S)[nH]c3ccccc3c2=O)cc1 | x | 16% | -20 | x
COc1ccccc1NS(=O)(=O)c1ccc(NN=C2CCCC2)c([N+](=O)[O-])c1 | -16% | -22% | -79* | u
CCSc1nn(CC(=O)Nc2ccc(C(=O)OC)cc2)c(N)c1S(=O)(=O)c1ccc(C)cc1 | u | 4% | 4 | x
ON=C(c1ccccc1)c1ccc2c3c(cccc13)CC2 | x | u | -62* | x
Cc1nc2c(c(C)c1CCC(=O)NCc1ccc(F)cc1)c(=O)n(C)c(=O)n2C | -3%[46.1 µM] | 3% | 6 | 15%[46.1 µM]
O=C(Nc1ccc2c(c1)OCCO2)c1ccc(Br)c(S(=O)(=O)N2CCOCC2)c1 | u | 18µM* | -37 | u
CCN(CC)c1ccc2c(C)c(-c3ccc(N)cc3)c(=O)oc2c1 | 10µM* | 0% | u | u
Cc1cc(NC(=O)Cc2csc(-c3ccccc3)n2)ccc1Br | 3% | -26% | -28 | -8%
COC(=O)c1ccccc1NS(=O)(=O)c1cc2c(cc1C)N(C)CCO2 | 10µM* | 79% | u | x
Cc1ccc(C)c(CN2C(=O)c3ccccc3Sc3ccc(C(=O)NCc4ccco4)cc32)c1 | u | -23% | -69* | x
CCN1CCN(C(=S)Nc2ccc3nc(N4CCN(C)CC4)cc(C)c3c2)CC1 | 10µM* | -18% | u | u
CCOC(=O)c1ccc(NC(=O)CSc2nc3c(cc2C#N)N2CCC3CC2)cc1 | -15%[46.1 µM] | 13µM* | 6 | u
CCCCCCCOC(=O)C1=C(C)Nc2ncnn2C1c1cccs1 (stereo unspecified) | 13µM* | u | -17 | u
Cc1ccc(S(=O)(=O)N(C)c2ccc(C(=O)NCC3CCCO3)cc2)cc1 (stereo unspecified) | -7% | 0% | -102* | 2%
CCOC(=O)c1nnc(-c2ccccc2)nc1Oc1ccc(Cl)cc1 | -10% | 16µM* | 38 | -17%
COc1ccc(-c2ccc3c(c2)S(=O)(=O)c2cccc(C(=O)NCCOc4ccccc4Cl)c2C3=O)cc1OC | x | -13% | -98* | x
CN(C(=O)CC1C(=O)NCCN1Cc1cccc(F)c1F)C1CCOCC1 (stereo unspecified) | 0% | -8% | -1 | 16%
CC1CCN(C(=O)c2cc(Cl)ccc2NC(=O)c2ccco2)CC1 | x | 17% | -60* | -9%[46.1 µM]
Cc1ccc(C2=Nc3ccccc3N(CC(=O)Nc3cccc(F)c3)C(=O)C2)cc1C | u | 29% | 31 | x
CCc1nnc(NC(=O)c2nc(Cl)ccc2Cl)s1 | x | -12% | -7 | x
CC(C)c1nnc(NC(=O)COc2ccccc2[N+](=O)[O-])s1 | -26%[46.1 µM] | 16% | u | u
CCN1/C(=C\C(=S)Nc2ccccc2)Sc2ccccc21 | u | -5% | -61* | u
Cc1ccc(-c2ccc(/C=C3\C(=O)ON=C3c3ccccc3)o2)c([N+](=O)[O-])c1 | 2% | -9% | -94* | u
Cc1noc(/C=C/c2nn(C)cc2Cl)c1[N+](=O)[O-] | x | u | -98* | x
O=C(Nc1cc(=O)[nH]c(=O)[nH]1)c1cccc(C(F)(F)F)c1 | x | 0% | -1 | x
Cc1cccc(N2CCN(S(=O)(=O)c3cc(C(=O)Nc4ccc(Oc5ccccc5)cc4)ccc3F)CC2C)c1 (stereo unspecified) | u | u | -64* | x

Bioassay records (PubChem BioAssay)
